Assay: inhibition of PAO1 biofilm formation – strain PAO1, LB-PBS medium, absorbance 600 nm, primary screen (AID 1176); also: test concentration not given here
Settings: P. aeruginosa PAO1 growth/biofilm, A600, 12 h; higher = more signal; call rule not given here

z-score, inactive:
Cc1cc(C)c(C(O)C2C=CC3C(=O)N(c4ccccc4)C(=O)C3N2Nc2ccccc2)c(C)c1 (stereo not given) 1.14
O=C1O[C@H](c2ccccc2)[C@H](c2ccccc2)N2[C@H]1[C@@H](C(=O)N1CCN(c3ncccn3)CC1)[C@]1(C(=O)Nc3ccc(C#CCCO)cc31)[C@H]2c1ccc(OCCO)cc1 3.36
O=C1CSC(c2cccc([N+](=O)[O-])c2)N1c1ccccc1 (stereo not given) 0.199
COC(=O)C(CC#Cc1ccc2c(c1)[C@]1(C(=O)N2)[C@H](c2ccc(O)cc2)N2[C@H](c3ccccc3)[C@H](c3ccccc3)OC(=O)[C@H]2[C@@H]1C(=O)O)C(=O)OC 0.875
COCCCNC(=O)[C@@]1(Cc2ccccc2I)c2ccccc2C(=O)N(Cc2ccccc2Cl)[C@H]1c1ccc(CO)cc1 0.112
COC(=O)[C@]1(Cc2ccccc2CN=[N+]=[N-])N=C(c2ccc(OCCCO)cc2)O[C@@H]1c1ccccc1 0.948
CN(C)CCCCCCNC(=O)[C@@H]1C[C@@H]2C(=O)NCC(=O)N2[C@@H]1c1ccc(O)cc1 -0.13
COC(=O)c1ccc(OC)c(/C=C\CC(CCc2ccccc2)OC(=O)c2ccncc2)c1 (stereo not given) 0.0619
CCOC(=O)C[C@H]1[C@H](OC(=O)Cc2ccc3c(c2)OCO3)[C@@H](NC(=O)c2ccccc2)c2cc(OCCCO)ccc2N1C(=O)c1ccc2ccccc2n1 -0.0057
CCCNC(=O)[C@@]1(Sc2ccc(C)cc2)CC(=O)N(Cc2ccccc2)[C@@H]1c1ccc(CO)cc1I 1.14

Source: PubChem BioAssay
